High-throughput results deposited in PubChem by National Center for Advancing Translational Sciences (NCATS).
Cruzain inh noDet = inhibitors of Trypanosoma cruzi cruzain without detergent; P25779; purified cruzain, Z-FR-AMC fluorescence, no detergent; Potency, µM, without a hit: max response, negative = inhibition, hits mostly inhibitors; 200,000 tested, 2.3% active;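 note: plate controls were enzyme without inhibitor for no effect and buffer without enzyme for full effect; nearly all actives have a fitted effect of over 40% in size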
Target sequence (P25779 123-467 limits assumed): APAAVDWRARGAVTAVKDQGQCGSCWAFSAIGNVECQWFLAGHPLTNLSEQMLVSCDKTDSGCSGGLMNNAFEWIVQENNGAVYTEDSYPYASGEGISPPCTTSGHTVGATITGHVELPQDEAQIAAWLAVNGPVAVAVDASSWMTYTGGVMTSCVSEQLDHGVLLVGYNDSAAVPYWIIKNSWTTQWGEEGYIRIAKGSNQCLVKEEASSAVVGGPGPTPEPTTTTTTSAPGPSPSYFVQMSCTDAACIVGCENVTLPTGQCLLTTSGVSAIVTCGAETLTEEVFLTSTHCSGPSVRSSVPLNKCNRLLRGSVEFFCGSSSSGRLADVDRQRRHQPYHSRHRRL
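Detergent-free condition (0.00005% Triton X-100) in acetate buffer pH 5.5 with DTT. 1.5 nM enzyme and compound were pre-mixed 15 min, then 2 uM Z-FR-AMC substrate added; reaction progress from fluorescence change between first and third reads (60 s).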
Cruzain inh Det = cruzain (T. cruzi) inhibition with detergent | Potency, µM, inactives show max response, negative = inhibition, actives largely listed as inhibitors | purified cruzain, Z-FR-AMC fluorescence, 0.01% Triton | AID 1478 | 200,000 tested, 0.43% active;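 note: plate controls were neutral wells for no effect and buffer without enzyme for full effect; nearly all actives have a fitted effect of over 40% in size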
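Steps: dispense cruzain (1.5 nM final) in acetate buffer pH 5.5 with DTT and 0.01% Triton X-100; pin-transfer compounds; incubate 15 min RT; add Z-FR-AMC (2 uM final); read fluorescence every 30 s, using the 60 s intensity change.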
* hit, by the source's call; ? = inconclusive. Most compounds without a hit are left out; they make up all but 2.6% or so of the library. Calls come from the whole dose curve; as a rule, active = well fitted curve in the direction sought with a large enough effect; inconclusive = small, poorly fitted or top-dose-only effect, or another doubt; inactive = no such curve, though single readings can be large; an effect the other way counts as inactive or inconclusive. Potency is the fitted concentration of half-maximal effect.

SMILES	Cruzain inh noDet	Cruzain inh Det
Cc1ccc(C(=O)Nc2ccc(S(=O)(=O)N3CCc4ccccc43)cc2)o1	-16%	0%
Cc1ccc(N(CC(O)Cn2c3ccccc3c3ccccc32)S(C)(=O)=O)c(C)c1 (stereo unspecified)	?	-7%
COc1ccccc1-c1nnc(Nc2nc3c(OC)cccc3s2)o1	32µM*	?
O=c1c2c(-c3ccccc3)csc2ncn1/N=C/c1c2ccccc2cc2ccccc12	10µM*	-5%
Cc1cc2cc(CNC(=O)c3cc4ccccc4o3)ccc2n1C	25µM*	-4%
CCc1ccc(/C=C2\SC(=S)N(CCCC(=O)Nc3ccccn3)C2=O)cc1	-25%	0%
COc1ccc(OCC(=O)N(C)Cc2ccccc2)cc1	0%	4%
O=C(NCCc1ccc(Cl)cc1)c1ccc(Cn2c(=O)c3cccn3c3cccnc32)cc1	-13%	0%
Cc1cc(-n2c(C)cc(C(=O)CN3C(=O)NC4(CCCCC4C)C3=O)c2C)no1 (stereo unspecified)	-30%	6%
S=C1NCCc2ccccc2C1c1ccccc1 (stereo unspecified)	32µM*	?
O=C(NCCCc1ccccc1)c1ccccc1	1%	5%
COc1ccccc1NC(=O)CSc1oc(-c2cccs2)nc1S(=O)(=O)c1ccc(C)cc1	?	-3%
O=C(CSc1nnc(-c2c[nH]c3ccccc23)o1)N(Cc1ccccc1)c1ccc(F)cc1	13µM*	-5%
Cc1ccc(S(=O)(=O)c2c(Nc3cc(C)ccc3C)sc(C(=O)c3ccc4c(c3)OCO4)c2N)cc1	-27%	9%
CN(C)c1ccc(C(CNC(=O)c2ccc(C#N)cc2)c2c[nH]c3ccccc23)cc1 (stereo unspecified)	?	-11%
Cc1ccc(S(=O)(=O)NC2c3cccc4cccc(c34)C2Sc2nc(C)cc(C)n2)cc1 (stereo unspecified)	25µM*	-3%
CCOc1ccc(N(C(C)C(=O)N/N=C(\C)c2cccc(NC(=O)c3ccccc3)c2)S(C)(=O)=O)cc1 (stereo unspecified)	14%	-2%
CCn1c(O)c(N=NC(=O)c2ccc(CSc3nncn3C)cc2)c2ccccc21	7%	-7%
O=C1c2ccccc2C(=O)N1c1cccc(-c2csc(Nc3ccc4c(c3)OCO4)n2)c1	5µM*	0%
CC(=O)c1ccc(NC(=O)CCc2c(C)nn(-c3ccc(N4CCOCC4)nn3)c2C)cc1	-6%	-3%
COC(=O)c1c(NC(=O)CCCOc2cccc(C)c2)sc2c1CCC(C)C2 (stereo unspecified)	6%	-3%
Cc1cccc(C)c1-n1c(C)cc(/C=N/NC(=O)c2ccncc2)c1C	5%	-5%
Cc1ccc(N=CC2=C(O)CC(c3ccco3)CC2=O)cc1 (stereo unspecified)	5%	-4%
CCOc1ccc2nc(COC(=O)c3ccco3)c(C(C)=O)[n+]([O-])c2c1	10%	-1%
N#C/C(=C\c1ccc(Cl)cc1)c1nc2ccccc2[nH]1	2%	-5%
SMILES	Cruzain inh noDet	Cruzain inh Det
CCOc1ccc2nc(/N=C/c3nc(-c4ccc(Br)cc4)oc3O)sc2c1	7.9µM*	2%
Cc1cc(NC(=O)COC(=O)c2oc3c(Cl)cccc3c2C)no1	13µM*	4%
Cc1ccc2[nH]c3c(c2c1)CC/C(=C/c1ccccc1)C3=O	13µM*	4%
O=S(=O)(Nc1nc2ccccc2nc1NCc1ccco1)c1ccc(Cl)cc1	20µM*	-13%
Fc1ccccc1Nc1nc2ccccc2n2nnnc12	25µM*	0%
CC(C)n1c(=O)c2c(O)cc(=O)oc2c2ccccc21	25µM*	1%
O=C(Nc1ccccc1C(=O)NCc1cccnc1)c1ccco1	10%	1%
O=C(CCN1CCCCC1)c1ccc2c(c1)OCCO2	-26%	-14%
COc1ccc(C2C(C#N)=C(N)Nc3nc4ccccc4n32)cc1 (stereo unspecified)	?	1%
COc1ccc2cc(C#N)c(SCC(=O)NNC(=O)Cc3ccccc3)nc2c1	13µM*	4%
O=c1cc(N2CCN(c3ccccc3F)CC2)[nH]c(=O)n1-c1ccc(Br)cc1	25µM*	-1%
CCc1cccc(NC(=O)c2ccc(CN3C(=O)C(C)=C(c4ccc(OC)cc4)S3(=O)=O)cc2)c1	25µM*	-7%
COc1ccccc1N1CCNCC1	10%	3%
CN(c1ccccc1C(=O)N1CCOCC1)S(C)(=O)=O	-5%	0%
CCOc1ccc(/C=C/c2nc(C#N)c(NCc3ccccc3)o2)cc1	3%	-6%
CC(=O)c1ccc(NC(=O)CN2C(=O)CN(C)C(=O)c3ccccc32)cc1	16%	1%
CN(C)S(=O)(=O)c1ccc(C(=O)Nc2nc(-c3cc4ccccc4o3)cs2)cc1	?	-7%
CCOC(=O)C1=C(C)N=c2s/c(=C\c3cc(OC)c(OC)c(OC)c3)c(=O)n2C1/C=C/c1ccccc1 (stereo unspecified)	13%	-3%
O=C(COc1ccc(Br)cc1)Nc1ccc(-c2nnc(-c3ccco3)o2)cc1	10µM*	5%
Cc1cc(NC(=O)c2ccc3c(c2)N(Cc2cccc(Cl)c2)C(=O)c2ccccc2S3(=O)=O)ccc1Br	3.2µM*	-1%
Cc1nn(-c2ccccc2)c(N2CCCC2)c1/C=N/Nc1ccc(S(=O)(=O)Nc2ccccc2)cc1[N+](=O)[O-]	?	5%
CC(=O)c1ccc(NC(=O)c2nn(C)c3c2CS(=O)(=O)c2ccccc2-3)cc1	-1%	-3%
COc1ccc2[nH]cc(CCNc3cc(-c4ccccc4OC)ncn3)c2c1	-12%	-2%
Cc1ccc(C(=O)NC(=S)Nc2cccc(-c3nc4ccccc4s3)c2)cc1	?	0%
C#CCn1cc(/C=N/NC(=O)c2cc3ccccc3o2)c2ccccc21	-17%	-11%
SMILES	Cruzain inh noDet	Cruzain inh Det
COc1ccc(C(=O)c2sc3nc(-c4ccccc4)ccc3c2N)cc1	?	-4%
CCOc1ccc(C(=O)NCC(=O)OCC(=O)Nc2ccccc2OCC)cc1	-7%	-26%
COc1ccc(-c2noc(-c3ccco3)n2)cc1OC	2%	-4%
Oc1c(C=Nc2cccc3cccnc23)sc2ccccc12	-3%	-5%
COc1ccc(C2=C(C)C(=O)N(Cc3ccc(C(=O)Nc4cccc(F)c4)cc3)S2(=O)=O)cc1	?	-16%
CCSc1nnc(NC(=O)CN(C)S(=O)(=O)c2ccc(F)cc2)s1	-10%	-2%
O=[N+]([O-])c1cccc(C(=S)N2CCN(c3ccccc3)CC2)c1	-22%	-14%
O=C(Nc1nnc(CC2=CCCCC2)s1)c1cccs1	-9%	-2%
O=S(=O)(c1ccccc1)c1nc(-c2ccc(F)cc2)oc1N1CCOCC1	-8%	-11%
O=C(N/N=C/C=C/c1ccccc1[N+](=O)[O-])c1cc(-c2ccccc2)n[nH]1	25µM*	-18%
O=C(COC(=O)/C=C/c1ccccc1[N+](=O)[O-])Nc1ccc(OCc2ccccc2)cc1	25µM*	3%
O=C1N/C(=N\N=C\c2cccnc2)SC1Cc1ccc(SC(F)F)cc1 (stereo unspecified)	-24%	9%
Fc1ccc2nc(Nc3nc4cc5c(cc4s3)OCO5)sc2c1	?	-2%
O=C(CCC(=O)c1ccc(Oc2ccccc2)cc1)Nc1ccc(Cl)cc1Cl	-4%	-3%
